# Screens as filed in PubChem BioAssay.
# Rows were chosen to be rich in hits. Some 3.6% of all compounds tested hit in one or more screens of this group.
# CendR NRP1 mod – NRP-1/CendR interaction modulation; FAM-RPARPAR peptide binding to NRP-1, fluorescence polarization; O14786; inhibition, % at 25 µM; AID 602438; hit rate 0.85% among 360,000;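 active = inhibition or corrected inhibition above about 18%, plus a signal ratio from 0.5 to 1.5, limit read from the data, passing the limit was not always enough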
# CRFR2-BP antag – blocks CRF-induced signaling of the CRF-BP/CRF-R2 complex; inhibition, % at 11.8 µM; HEK293 CRF-R2/CRF-BP, CRF-induced calcium fluorescence; AID 588475; hit rate 0.59% among 350,000;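 active = inhibition of the ligand-induced calcium signal above about 50% at the single tested concentration, limit read from the data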
# NadD block – blocks S. aureus nicotinate mononucleotide adenylyltransferase | hit rate 0.78% among 360,000 | purified NadD enzyme, colorimetric absorbance read-out | inhibition, % at 20 µM | AID 602399; in the data active = inhibition above about 26%
# FAS TE block – FAS thioesterase (human) inhibition; inhibition, % at 15 µM; hit rate 0.67% among 360,000; P49327; AID 602261; recombinant FAS-TE, OMFH fluorogenic substrate, fluorescence endpoint;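 active = compounds whose normalised, plate-corrected inhibition of enzyme fluorescence in the single-dose primary screen is 50% or more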;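 note: 0% = DMSO with enzyme and 100% = substrate without enzyme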
# Myeloid diff 2 – promotes myeloid progenitor differentiation | ER-HoxA9 myeloid progenitors, lysozyme-GFP differentiation, flow cytometry | calls only at 10 µM | hit rate 1% among 360,000;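 active = normalized GFP-positive differentiation at or above the plate's own cutoff, the solvent-only control mean plus 3 SD; inconclusive = no clear call, values can overlap the other calls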;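 note: cells exposed to compound for four days before flow analysis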
# FAS-TE inh conf – confirmation of human fatty acid synthase thioesterase inhibitors | shares compounds with FAS TE block | recombinant FAS-TE, OMFH fluorogenic substrate, fluorescence | inhibition, % at 15 µM | hit rate 45% among 2,300;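 active = compounds inhibiting the enzyme by at least 50% at 15 µM in any one of the replicates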;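 note: 0% = enzyme with DMSO only and 100% = wells lacking enzyme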
# Starred values were filed as active, the others as inactive; i = inactive; ? = inconclusive; · = no result given.
SMILES,CendR NRP1 mod,CRFR2-BP antag,NadD block,FAS TE block,Myeloid diff 2,FAS-TE inh conf
CCCCc1ccc(C2C3=C(CC(C)(C)CC3=O)NC3=C2C(=O)c2ccccc23)cc1 (stereo not drawn),-11,-21,23,63*,i,11
O=C(CSc1ccc(Cl)cc1)N/N=C/c1cccnc1,13,-10,-4,-1,i,·
CC1Cc2ccccc2N1C(=O)CO/N=C/c1ccc(OC(F)F)cc1 (stereo not drawn),-10,5,-2,5,i,·
CC(C)(C)C1CCc2sc(C(=O)NNC(=O)CCl)cc2C1 (stereo not drawn),2,-10,3,5,i,·
Cc1c(C)c2ccc(OCC(=O)N3CCN(c4ccccc4)CC3)cc2oc1=O,13,-4,-12,56*,i,64*
O=C(c1cccc(S(=O)(=O)NCc2ccccc2)c1)N1CCCC(C(F)(F)F)C1 (stereo not drawn),5,-3,0,8,i,·
COc1ccc(S(=O)(=O)N2CCN(C(=O)C3CC(=O)N(c4ccccc4F)C3)CC2)cc1OC (stereo not drawn),6,-5,0,-3,i,·
O=C1OCCN1C(=O)[C@H]1[C@H](c2ccc(Cl)cc2)C(c2ccccc2)=NN1c1ccc(Br)cc1,2,-12,13,81*,i,39
CC(=O)c1cccc(S(=O)(=O)N2CCN(CCOc3ccccc3)CC2)c1,10,2,-5,3,i,·
O=C1c2ccc(Cl)cc2S(=O)(=O)c2cccc(C(=O)N3CCN(c4ccc(Cl)cn4)CC3)c21,-10,-10,22,59*,i,5
Cc1ccc(OCC(=O)Nc2ccc3c(c2)C(=O)NC3=O)cc1,-1,0,-27,-4,i,·
CC(C)CCN1CC(O)=C(c2nc3ccccc3[nH]2)C1=N,-4,-1,3,-1,i,·
Cc1ccc(NC(=O)CN2C(=O)CSc3ccc(S(=O)(=O)N4CCCCC4)cc32)cc1,0,-28,5,56*,i,42*
O=C(CSc1ncnc2c1cnn2-c1ccccc1)NC1CCCC1,-10,17,-1,61*,i,55*
CCCCn1c(CN2CCN(c3cccc(Cl)c3)CC2)nc2c1c(=O)n(C)c(=O)n2C,-1,18,4,71*,i,54*
c1cc(N2CCCCC2)nc(N2CCCCC2)n1,-4,-6,0,-2,i,·
O=C(NCc1ccc2c(c1)OCO2)c1cc([N+](=O)[O-])ccc1N1CCCCC1,11,22,2,64*,?,54*
CCC(C(=O)OCC(=O)N(CCOC)c1c(N)n(Cc2ccccc2)c(=O)[nH]c1=O)c1ccccc1 (stereo not drawn),-11,-11,5,-4,i,·
COc1ccc(C(=O)C[n+]2cccc3cc(OC)ccc32)cc1,-4,-11,2,-4,·,·
Cc1ccsc1C(=O)C1CCCN(Cc2cc(F)ccc2-n2cccn2)C1 (stereo not drawn),4,18,3,16,i,·
COc1cc([C@H]2c3[nH]c4ccccc4c3C[C@H]3C(=O)N4[C@@H](c5cc(OC)c(OC)c(OC)c5)c5[nH]c6ccccc6c5C[C@H]4C(=O)N23)cc(OC)c1OC,-6,1,3,12,i,·
c1ccc(-c2csc(Nc3ccc4c(c3)OCCO4)n2)cc1,8,-21,7,13,i,·
Cc1c(Cl)c(=O)oc2cc(OCC(=O)NCc3cccs3)ccc12,-1,3,-4,57*,i,11
COC(=O)c1cc(C(=O)Nc2nnc(C3CC3)s2)cc([N+](=O)[O-])c1,0,-15,-1,51*,i,60*
COc1ccc(-c2ccc(CN3C(C(C)C)C(=O)N(Cc4cn(CC5CCCCC5)nn4)CCS3(=O)=O)cc2)cc1 (stereo not drawn),-1,-4,2,26,i,·
SMILES,CendR NRP1 mod,CRFR2-BP antag,NadD block,FAS TE block,Myeloid diff 2,FAS-TE inh conf
O=C(Nc1ccccc1)N1CCC(C(=O)N2CCN(c3ccccc3F)CC2)CC1,17,-10,-3,-2,i,·
CCSC(=S)Nc1c(C)n(C)n(-c2ccccc2)c1=O,12,-2,3,-4,i,·
Cc1cccc(C)c1NC1=C(Cl)C(=O)OC1OC(=O)c1ccccc1 (stereo not drawn),-2,-5,-3,64*,i,29*
O=C(C[n+]1ccc2ccccc2c1)c1cccc2ccccc12,-7,2,1,4,i,·
Cc1ccc(N2C(=O)SC(Cc3ccccc3)C2=O)cc1 (stereo not drawn),0,-5,-4,3,i,·
C/C(=N\NC(=S)NC1CCCCC1)c1ccc(OC(F)F)cc1OC(F)F,-17,5,17,57*,i,45
COC(=O)[C@]1(Cc2ccccc2)N[C@H](c2ccc(-c3ccc(F)cc3)cc2)[C@@H]2C(=O)N(C)C(=O)[C@@H]21,7,-14,5,85*,i,28
CC(Oc1cccc([N+](=O)[O-])c1)C(=O)NCCC1=CCCCC1 (stereo not drawn),2,12,0,72*,i,38
Cc1c(C(=O)O)sc(S(=O)(=O)N2CCN(C(=O)Cc3ccccc3)CC2)c1C(=O)O,2,11,4,-6,i,·
O=C(NNS(=O)(=O)c1ccc([N+](=O)[O-])cc1)c1cnn(-c2ccccc2)c1-n1cccc1,2,-13,-2,65*,i,75*
Cc1ccc(CN2CC(=O)N3[C@H]4c5cc(Cl)ccc5OC[C@@H]4[C@H](c4ccccc4)[C@]3(C)C2=O)cc1,9,72*,16,84*,i,17
CCOC(=O)c1ccc(Nc2nc(N3CCOCC3)nc(N3CCOCC3)n2)cc1,1,-1,-3,51*,i,14
O=C(COC(=O)c1cc([N+](=O)[O-])ccc1N1CCOCC1)Nc1ccc(Cl)cn1,16,-7,-5,71*,i,59*
O=C(c1cc(-c2cccs2)nc2ccccc12)N1CCN(c2ccccc2)CC1,-5,-32,5,50*,i,21
CC(C)(C)c1ccc(CC(=O)N2CCC2(C)C(=O)NS(=O)(=O)c2ccc(F)cc2F)cc1 (stereo not drawn),-8,·,-8,-8,i,·
O=C(N/C(=C/c1ccccc1)C(=O)N1CCOCC1)c1ccc([N+](=O)[O-])cc1,3,6,3,53*,i,47*
Cc1ccc(C(=O)Oc2oc(-c3ccccc3)nc2C=Nc2ccc(N(C)C)cc2)cc1,-3,10,8,-17,i,·
CCn1c(=O)c([N+](=O)[O-])c(NCC2CCCO2)c2ccccc21 (stereo not drawn),-7,-5,1,-6,i,·
